Reference: PubChem BioAssay AID1159580 (chemical genetic matrix, 2015)
About 2,000 (36%) of roughly 5,500 compounds were called active. Not shown: some 18% with an inconclusive outcome. Rule as the data show it: active = normalized growth mostly below about 0.91 (no sharp cut-off); inconclusive = no clear call, values can overlap the other calls; inactive = mostly above about 0.92. Some of the results follow.

Test: chemical genetic growth profiling, strain panel (AID 1159580);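 also: tested at 20 µM; growth read once vehicle control cultures reached saturation at 30 °C; 1 = growth at the plate median or of vehicle wells; lower values mean less growth of the strain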
Settings: S. cerevisiae deletion strains, growth OD
[1] = locus YAL040C, strain CLN3, stronger effect = lower value
[2] = locus YCL061C, strain MRC1 (second series), stronger effect = lower value
[3] = locus YDR363W, strain ESC2, stronger effect = lower value
[4] = locus YER002W, strain NOP16, stronger effect = lower value
[5] = locus YNL175C, strain NOP13, stronger effect = lower value
[6] = locus YNL197C, strain WHI3, stronger effect = lower value
[7] = locus YNL224C, strain SQS1, stronger effect = lower value
[8] = locus YOR083W, strain WHI5 (second series), stronger effect = lower value

Measured: normalized growth

Nc1nc(Nc2ccccc2)nc2c1ncn2[C@@H]1O[C@H](CO)[C@H](O)C1O (stereo partly drawn)
inactive: locus YAL013W, strain DEP1, stronger effect = lower value 0.982 | [1] 1.05 | [2] 0.999 | locus YDR150W, strain NUM1, stronger effect = lower value 0.999 | [3] 1.02 | [4] 1 | locus YMR263W, strain SAP30, stronger effect = lower value 1 | locus YMR307W, strain GAS1, stronger effect = lower value 1 | [5] 1.01 | [6] 1.01 | [7] 1.01 | [8] 1.02

N[C@H](C(=O)O)c1cc(O)cc(O)c1
inactive: [1] 0.975 | [2] 0.995 | [3] 0.949 | [4] 0.985 | [5] 1.02 | [6] 0.996 | [7] 1.01 | locus YNL322C, strain KRE1, stronger effect = lower value 0.982 | [8] 0.999 | locus YPL055C, strain LGE1, stronger effect = lower value 0.956 | locus YPL241C, strain CIN2, stronger effect = lower value 0.991

C[C@H]1O[C@H](OC2[C@@H](O)[C@@H](O)C(O)[C@H](O)[C@H]2O)[C@@H](N)C[C@@H]1N=C(N)C(=O)O (stereo partly drawn)
inactive: locus YAL021C, strain ccr4, stronger effect = lower value 0.989 | locus YAL026C, strain drs2, stronger effect = lower value 0.995 | locus YAL030W, strain snc1, stronger effect = lower value 1 | locus YBL061C, strain skt5, stronger effect = lower value 0.996 | locus YBR009C, strain hhf1, stronger effect = lower value 1.05 | locus YBR023C, strain chs3, stronger effect = lower value 0.99 | locus YBR171W, strain sec66, stronger effect = lower value 0.911 | locus YBR231C, strain swc5, stronger effect = lower value 0.999 | locus YBR279W, strain paf1, stronger effect = lower value 0.986 | locus YCL011C, strain gbp2, stronger effect = lower value 0.979 | locus YCL016C, strain dcc1, stronger effect = lower value 1 | locus YCL061C, strain MRC1, stronger effect = lower value 0.999 | locus YCL069W, strain vba3, stronger effect = lower value 1 | locus YCR088W, strain abp1, stronger effect = lower value 0.983 | locus YDL005C, strain med2, stronger effect = lower value 0.986 | locus YDL040C, strain nat1, stronger effect = lower value 0.992 | locus YDR001C, strain nth1, stronger effect = lower value 0.985 | locus YDR069C, strain doa4, stronger effect = lower value 0.999 | locus YDR137W, strain rgp1, stronger effect = lower value 0.937 | locus YDR159W, strain sac3, stronger effect = lower value 0.993 | locus YDR195W, strain ref2 1.02 | locus YDR297W, strain sur2, stronger effect = lower value 0.988 | locus YDR334W, strain swr1, stronger effect = lower value 0.965 | locus YDR335W, strain msn5, stronger effect = lower value 0.975 | locus YDR392W, strain spt3, stronger effect = lower value 0.882 | locus YEL003W, strain gim4, stronger effect = lower value 0.981 | locus YEL037C, strain rad23, stronger effect = lower value 0.994 | locus YEL061C, strain CIN8 (second series), stronger effect = lower value 0.993 | locus YER015W, strain faa2, stronger effect = lower value 0.995 | locus YER016W, strain bim1, stronger effect = lower value 0.991 | locus YER111C, strain swi4, stronger effect = lower value 0.995 | locus YER155C, strain BEM2 (second series), stronger effect = lower value 1.02 | locus YFR010W, strain ubp6, stronger effect = lower value 0.979 | locus YGL167C, strain pmr1, stronger effect = lower value 0.986 | locus YGL173C, strain kem1, stronger effect = lower value 0.994 | locus YGL227W, strain vid30, stronger effect = lower value 1 | locus YGL240W, strain doc1, stronger effect = lower value 1.01 | locus YGL253W, strain hxk2, stronger effect = lower value 0.994 | locus YHR013C, strain ard1, stronger effect = lower value 0.947 | locus YHR027C, strain rpn1, stronger effect = lower value 0.982 | locus YHR030C, strain SLT2, stronger effect = lower value 0.951 | locus YHR079C, strain IRE1, stronger effect = lower value 0.964 | locus YHR142W, strain chs7, stronger effect = lower value 0.927 | locus YJL092W, strain hpr5, stronger effect = lower value 0.974 | locus YJL095W, strain BCK1 (second series), stronger effect = lower value 0.992 | locus YJL095W, strain BCK1, stronger effect = lower value 0.969 | locus YJL115W, strain asf1, stronger effect = lower value 0.974 | locus YJL129C, strain trk1, stronger effect = lower value 0.921 | locus YJL154C, strain vps35, stronger effect = lower value 0.995 | locus YJL164C, strain tpk1, stronger effect = lower value 0.97 | locus YJL166W, strain qcr8, stronger effect = lower value 0.99 | locus YJL187C, strain SWE1, stronger effect = lower value 0.992 | locus YJR066W, strain TOR1, stronger effect = lower value 0.928 | locus YKL160W, strain elf1, stronger effect = lower value 0.957 | locus YKR026C, strain gcn3, stronger effect = lower value 0.997 | locus YKR091W, strain srl3, stronger effect = lower value 0.991 | locus YLL001W, strain dnm1, stronger effect = lower value 0.986 | locus YLL026W, stronger effect = lower value 0.989 | locus YLL041C, strain sdh2, stronger effect = lower value 0.977 | locus YLR027C, strain aat2, stronger effect = lower value 0.978 | locus YLR113W, strain HOG1, stronger effect = lower value 0.983 | locus YLR221C, strain rsa3, stronger effect = lower value 0.962 | locus YLR258W, strain gsy2, stronger effect = lower value 1.01 | locus YLR262C, strain YPT6 (second series), stronger effect = lower value 0.912 | locus YLR320W, strain mms22, stronger effect = lower value 0.967 | locus YLR342W, strain FKS1, stronger effect = lower value 0.993 | locus YLR357W, strain rsc2, stronger effect = lower value 1.01 | locus YLR370C, strain arc18, stronger effect = lower value 0.981 | locus YLR384C, strain iki3, stronger effect = lower value 1 | locus YML120C, strain ndi1, stronger effect = lower value 0.959 | locus YMR058W, strain fet3, stronger effect = lower value 0.988 | locus YMR125W, strain sto1, stronger effect = lower value 0.984 | locus YMR129W, stronger effect = lower value 1 | locus YMR205C, strain PFK2, stronger effect = lower value 1.04 | locus YMR231W, strain pep5, stronger effect = lower value 1.01 | locus YNL071W, strain lat1, stronger effect = lower value 0.963 | locus YNL183C, strain NPR1, stronger effect = lower value 0.944 | locus YNL209W, strain ssb2, stronger effect = lower value 0.989 | locus YNL248C, strain rpa49, stronger effect = lower value 0.933 | locus YNL322C, strain KRE1 (second series), stronger effect = lower value 0.983 | locus YNR049C, strain mso1, stronger effect = lower value 0.986 | locus YOR001W, strain rrp6, stronger effect = lower value 0.923 | locus YOR070C, strain gyp1, stronger effect = lower value 0.987 | locus YOR080W, strain dia2, stronger effect = lower value 0.984 | locus YOR083W, strain WHI5, stronger effect = lower value 0.934 | locus YOR106W, strain vam3, stronger effect = lower value 0.94 | locus YOR231W, strain MKK1, stronger effect = lower value 0.97 | locus YOR265W, strain rbl2, stronger effect = lower value 0.989 | locus YOR270C, strain vph1, stronger effect = lower value 0.924 | locus YOR290C, strain snf2, stronger effect = lower value 0.927 | locus YPL051W, strain arl3, stronger effect = lower value 0.964 | locus YPL078C, strain atp4, stronger effect = lower value 0.951 | locus YPL106C, strain sse1, stronger effect = lower value 0.971 | locus YPL240C, strain hsp82, stronger effect = lower value 0.97 | locus YPL256C, strain CLN2, stronger effect = lower value 0.98
